Experimental data taken from PubChem BioAssay (NCI).
The panel holds about 79,000 compounds, 15% with a hit somewhere; the sample as a whole holds those more often. No stated cut-off is given here; in the data, active means growth inhibition above about 70%; inactive means the rest.

Key:
[1] = NCI Yeast Anticancer Drug Screen. Data for the rad50 strain (AID 155);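 further: 0% = growth of vehicle-only cultures of the same strain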; details: S. cerevisiae rad50 strain growth inhibition; at 50.0 µM; active compounds read high
Summary of the method: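 A DNA repair-deficient yeast mutant serves as the test organism; compound-induced growth inhibition is calculated against vehicle-treated cells.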

[2] = NCI Yeast Anticancer Drug Screen. Data for the mec2-1 strain (AID 157); details: S. cerevisiae mec2-1 strain, at 50.0 µM, active compounds read high
Summary of the method: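 Growth inhibition is read against vehicle-treated controls after compound exposure of the mec2-1 yeast strain, which is defective in DNA damage repair or cell cycle control.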

[3] = NCI Yeast Anticancer Drug Screen. Data for the sgs1 mgt1 strain (AID 161);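 further: 0% = growth of cultures given vehicle only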; details: S. cerevisiae sgs1 mgt1 strain, at 50.0 µM, active compounds read high
Summary of the method: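 Compounds are added to genetically altered yeast, and growth is compared with cultures given vehicle alone to give percent inhibition.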

[4] = NCI Yeast Anticancer Drug Screen. Data for the cln2 rad14 strain (AID 165);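 further: 0% = growth equal to vehicle treated cultures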; details: S. cerevisiae cln2 rad14 strain, at 50.0 µM, active compounds read high
Summary of the method: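 Growth inhibition, relative to vehicle-treated controls, is the read-out. The test organism is a yeast strain with defined genetic alterations, cln2 rad14.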

[5] = NCI Yeast Anticancer Drug Screen. Data for the bub3 strain (AID 167); details: S. cerevisiae bub3 mutant strain, at 50.0 µM, active compounds read high
Summary of the method: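 Inhibition values come from growth of compound-treated mutant yeast normalised to vehicle-treated controls.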

[6] = NCI Yeast Anticancer Drug Screen. Data for the mlh1 rad18 strain (AID 175); details: S. cerevisiae mlh1 rad18 strain growth inhibition; at 50.0 µM; active compounds read high
Summary of the method: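 Cells of a genetically altered yeast strain, deficient in DNA damage repair, were treated with compound. Their growth was then compared with that of vehicle-treated cultures to give inhibition.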

Measured: growth inhibition

O=C1CCC(=O)N2CCCCN12
inactive: [1] -4.7% | [2] -12.4% | [3] 11% | [4] 18.6% | [5] 22.5% | [6] 13.1%

O=C(COc1ccc(Cl)c(Cl)c1)NCc1ccc([N+](=O)[O-])cc1
inactive: [1] 0.35% | [2] 28.2% | [3] 20.9% | [4] -10.7% | [5] 27.8% | [6] 22.9%

CC(C)(C)OC(=O)N(CCCCNC(=O)C(F)(F)F)CCCNC(=O)C(F)(F)F
inactive: [1] -26.4% | [2] -30.3% | [3] -26% | [4] 11.6% | [5] -29.8% | [6] -86%

CCOC(=O)c1c(SC(=O)c2ccc(OC)cc2)n(-c2ccccc2)c(=S)n(-c2ccccc2)c1=O
inactive: [1] 16.2% | [2] 0.75% | [3] 3.75% | [4] 8.55% | [5] 16.8% | [6] 12.8%

CCCCCCO/N=C\c1c2c(O)c3c(O)c(C)c4c(c3c1O)C(=O)C(C)(O/C=C\C(OC)C(C)C(OC(C)=O)C(C)C(O)C(C)C(O)C(C)/C=C\C=C(\C)C(=O)N2)O4 (stereo unspecified)
inactive: [1] 25.2% | [2] 63.4% | [3] 36.6% | [4] 54% | [5] 26.2% | [6] 53.9%

O=C(O)c1c(CC(Cc2ccc3c(c2)CCCC3)C(=O)O)ccc2c1CCCC2 (stereo unspecified)
inactive: [1] 46.3% | [2] 23.6% | [3] 9.8% | [4] 11.8% | [5] 40.9% | [6] 56.7%

CC1CCC(NC(=O)NCCCl)c2ccccc21 (stereo unspecified)
inactive: [1] -7.05% | [2] -1.3% | [3] -1.8% | [4] -23.8% | [5] -14.2% | [6] -6.65%

Cn1c(-c2ccccc2)c2c(=O)oc3ccccc3c2c1-c1ccccc1
inactive: [1] -14.6% | [2] 8.8% | [3] 9.55% | [4] 1.8% | [5] 8.25% | [6] 19.1%

CCOc1cc2c(cc1O)/C(=N\O)C[C@@H]1[C@@H]2CC[C@]2(C)[C@@H](O)CC[C@@H]12
inactive: [1] 31.6% | [2] 13% | [3] 57.2% | [4] 20.6% | [5] 24.2% | [6] -9.15%

Cc1nn(C(=O)c2ccncc2)c2c1C(c1ccccc1)SC(N)=N2 (stereo unspecified)
inactive: [1] -2.9% | [2] -20.1% | [3] 18.9% | [4] 9.55% | [5] 15.1% | [6] 2.35%

O=C1CCSCCC(=O)Nc2ccccc2N1
inactive: [1] 3.6% | [2] 0.85% | [3] 16.6% | [4] 20.4% | [5] 17.9% | [6] -65.4%

CC(CNC(=O)C12CC3CC(CC(C3)C1)C2)NC(=O)C12CC3CC(CC(C3)C1)C2 (stereo unspecified)
inactive: [1] 6.45% | [2] 11% | [3] -27.4% | [4] 7.85% | [5] -11.8% | [6] 14.3%

O=S(=O)(N/C(=C(\NS(=O)(=O)c1ccccc1)c1ccccc1)c1ccccc1)c1ccccc1
inactive: [1] 63.7% | [2] 6.15% | [3] 39% | [4] 18.3% | [5] 60.9% | [6] 61.2%

Oc1[nH]c2ccccc2c1N=NC1=NCCCCN1
inactive: [1] -33.2% | [2] -36.5% | [3] -6.65% | [4] 15.7% | [5] -3.35% | [6] -14.7%

CCOC(=O)C(NC(=O)NC(C(=O)OCC)C(=O)OCC)C(=O)OCC
inactive: [1] -16.7% | [2] -20.6% | [3] -6.55% | [4] -4.05% | [5] -7.7% | [6] -17.6%

C=CCc1cc(OC)c2c(c1)C(O)CC(c1ccccc1)O2 (stereo unspecified)
inactive: [1] 15.2% | [2] -24.6% | [3] -34.6% | [4] -6.2% | [5] 2.9% | [6] 1.55%

CC(=O)c1ccc(C2CCC[C@H]2c2ccc(C(C)=O)cc2)cc1 (stereo partly specified)
inactive: [1] 4.15% | [2] -1.55% | [3] 1.75% | [4] -40.2% | [5] 9.3% | [6] -16.4%

CC(C(=O)O)C1(O)CCCCC1 (stereo unspecified)
inactive: [1] 0.6% | [2] -13.9% | [3] -8.4% | [4] -25.4% | [5] 13.7% | [6] -8.4%

O=C(NNC(=O)c1ccc([N+](=O)[O-])cc1)c1ccccc1
inactive: [1] -5.85% | [2] 13.1% | [3] 15.9% | [4] -30.1% | [5] -13.4% | [6] -16.1%

[Cl][Cu][Cl].c1ccc2c(c1)Sc1ccccc1[N+]2=c1ccc2nc3ccccc3sc-2c1
inactive: [1] 26.1% | [2] 45.8% | [3] 29.8% | [4] 2.7% | [5] 29.9% | [6] 35%

COc1ccc2c(c1)c(=O)c1c(NCCCN(C)C)ccc3ncn2c31
inactive: [1] 34.6% | [2] -5.35% | [3] 15.8% | [4] -1.7% | [5] -9.6% | [6] 9.3%

O=c1nc(Oc2ccccc2)nc2c3ccccc3ccn12
inactive: [1] -5.4% | [2] 16.1% | [3] 11.9% | [4] -9.9% | [5] 18.8% | [6] 24.4%

Cc1nn(C(=S)S)c(C)c1N=Nc1ccc(O)cc1
inactive: [1] 9.3% | [2] 10.5% | [3] 16.9% | [4] -16.7% | [5] 5.35% | [6] 18.6%

O=C(O)/C=C/c1c2ccc(=O)c(O)c-2oc2c(O)c(O)ccc12
inactive: [1] 36.4% | [2] 24.4% | [3] 13.9% | [4] -23.9% | [5] 10.2% | [6] 44.8%

CN(C)CCN1C(=O)CC[C@@]2(C)C1=CC[C@@H]1[C@@H]2CC[C@@]2(C)[C@H]1CC[C@]2(C)O
inactive: [1] -21.7% | [2] -12.8% | [3] -18.6% | [4] -11.1% | [5] -0.1% | [6] -9.15%

Nc1cc(S(=O)(=O)O)ccc1O
inactive: [1] -1% | [2] -16.1% | [3] -21.9% | [4] -41.9% | [5] 3.05% | [6] -33.5%

CCCCCCCOC(=O)C(N)c1ccccc1 (stereo unspecified)
inactive: [1] -5.2% | [2] -32.1% | [3] -22.4% | [4] 7.5% | [5] -7.6% | [6] 4.1%

O=c1[nH]c(=O)c2[nH]cnc2[nH]1
inactive: [1] 8.05% | [2] -6% | [3] 5.9% | [4] 2.55% | [5] 9.9% | [6] 9.75%

O=C(N1CCOCC1)C12OC3CC(CC(C3)O1)O2
inactive: [1] 8.5% | [2] 1.95% | [3] 3.45% | [4] 11.2% | [5] 17.6% | [6] 4.65%

CC1(C)C2CCC(OC(=O)c3ccc([N+](=O)[O-])cc3)C1C2 (stereo unspecified)
inactive: [1] 7.25% | [2] -5.15% | [3] 3.5% | [4] -8.1% | [5] 9.95% | [6] -20.8%

CCCCn1c(-c2ccccc2)cs/c1=N\N=C1C=C(C(C)(C)C)C(=O)C(C(C)(C)C)=C1
inactive: [1] 12.2% | [2] -13.9% | [3] 0.05% | [4] -35.2% | [5] -16.9% | [6] 16.9%

CC1(C)C(=NNC(=S)NN)C(C)(C)C1=NNC(=S)NN
inactive: [1] 40.5% | [2] 36% | [3] 42.4% | [4] 18.9% | [5] 46.5% | [6] 38.7%

CC1(c2ccco2)CCC(=O)CC1=O (stereo unspecified)
inactive: [1] 4.2% | [2] 4.25% | [3] 4.1% | [4] 11.2% | [5] -12.9% | [6] 1.1%

NC(CC(=O)O)CC(=O)O
inactive: [1] 12.9% | [2] 2.6% | [3] 1.8% | [4] 14.7% | [5] 5.65% | [6] 17.8%

O=c1[nH]c(=O)n(C2CC(O)C(CO)O2)cc1C#Cc1ccc(C(F)(F)F)cc1 (stereo unspecified)
inactive: [1] 13.1% | [2] -3.4% | [3] 5% | [4] -2.45% | [5] 19.2% | [6] -13.7%

COC(=O)C1OC(O[C@H]2CC[C@]3(C)[C@H]4CC=C5[C@@H]6CC(C)(C)CC[C@]6(C(=O)OC)CC[C@@]5(C)[C@]4(C)CC[C@H]3C2(C)C)C(O)C(O)C1O (stereo partly specified)
inactive: [1] 5.45% | [2] -8.4% | [3] 2.05% | [4] 5.85% | [5] 23.6% | [6] 15.1%

N#C[C@H](c1nc2ccccc2s1)c1nc2ccccc2nc1Cl
inactive: [1] 4.95% | [2] 6.85% | [3] 22.4% | [4] 1.45% | [5] 5.15% | [6] 5.25%

O=C(NC(=O)c1ccccc1[N+](=O)[O-])Nc1ccc(Oc2ncc(Br)cn2)c(Cl)c1
inactive: [1] -1.35% | [2] -30.8% | [3] -19.4% | [4] 0.6% | [5] -9.25% | [6] -56.8%

NC(CCOCCP(=O)(O)CCOCCC(N)C(=O)O)C(=O)O (stereo unspecified)
inactive: [1] -42% | [2] -20.8% | [3] -27.1% | [4] -4.5% | [5] -8.95% | [6] -8.75%

CC(=O)c1ccc2c(c1)-c1ccc(C(C)=O)cc1-2
inactive: [1] -11.9% | [2] -0.7% | [3] -14.4% | [4] -11% | [5] -10.8% | [6] -7.6%

COc1cc2c(cc1OC)C(C(CO)CO)N(CC(O)CCl)CC2 (stereo unspecified)
inactive: [1] -25.6% | [2] -16.1% | [3] -26% | [4] -6.65% | [5] -13.9% | [6] -30.8%
